Screening data (PubChem)
This excerpt belongs to a sample that is enriched for hits.
HT1080-NT tox: kills 2HG-producing HT-1080-NT fibrosarcoma cells; AID 686970; HT-1080-NT fibrosarcoma viability, CellTiter-Glo ATP luminescence, 48 h; Potency, µM (series often up to 46.1 µM), for inactives: at the top dose activity, negative = less viability, most hits filed as cytotoxic; 360,000 tested, 1.6% active;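 note: NT is the 2HG producing partner of a matched IDH1 knockdown line; potency is the fitted concentration of half-maximal effect; 0% = DMSO-treated cells and -100% = media-only wells without cells; nearly all actives have a fitted effect of over 55% in size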
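Compounds were tested in concentration-response format on HT-1080-NT cells for 48 hours at 37 degrees C. Cell viability came from CellTiter-Glo luminescence; curves were classified by r2, response magnitude and activity.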
HT1080 IDH1KD tx: HT-1080 IDH1 knockdown cell toxicity (counter line); HT-1080 IDH1 knockdown viability, ATP luminescence, 48 h; Potency, µM (doses to about 46.1 µM), without a hit: at the top dose activity, negative = toxicity, usual class: cytotoxic; 360,000 tested, 2% active; AID 686971;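 note: potency is the fitted concentration of half-maximal effect; 0% = DMSO wells and -100% = cell-free medium wells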
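HT-1080-IDH1KD cells (IDH1 knocked down), 750/well in RPMI with 5% FBS, treated with compound 48 h at 37 degrees C. Viability by CellTiter-Glo luminescence, normalised to DMSO and no-cell wells; concentration-response curves classed.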
DT40 TDP1 no CPT: qHTS for Inhibitors of human tyrosyl-DNA phosphodiesterase 1 (TDP1): qHTS in cells in absence of CPT; DT40 Tdp1-/- hTDP1 cells, no CPT, ATP luminescence, 48 h; Potency, µM (doses to about 46.2 µM), for the others: top-dose activity change, negative = growth inhibition, hits mostly inhibitors; 420,000 tested, 15% active; AID 686978, 2013; note: potency is the fitted concentration of half-maximal effect; nearly all actives have a fitted effect of over 55% in size
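Readout: luminescence from CellTiter-Glo after 30 min in the dark at RT. Cells: DT40 Tdp1-/- with stable hTDP1, 400/well. Exposure: compounds alone, ≥48 hr, 37 °C.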
IL1B secr inh: blocks inflammasome-driven IL-1 beta release. AID 743279. THP-1 LPS/ATP IL-1B secretion, AlphaLISA, 16 h; active compounds read low. activity change, % at 57.5 µM. 360,000 tested, 4.7% active; in the data active = activity change below about -50%; inconclusive = mostly about -30% to -49%
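Secreted IL-1B measured by AlphaLISA bead assay after 16 h compound exposure of THP-1 cells; compounds (final up to 57.5 uM) added 1 h before LPS (250 ng/mL) and ATP (1.25 mM) stimulation; lower signal means less secretion.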
TDP1 cell CPT: growth inhibition of DT40 Tdp1-/-;hTDP1 cells with camptothecin (screen for TDP1 inhibitors); chicken DT40 Tdp1-/-;hTDP1 cells + 20 nM CPT, ATP luminescence, 48 h; Potency, µM (top dose mostly 46.2 µM), inactives show top-dose activity change, negative = growth inhibition, most hits filed as inhibitors; 420,000 tested, 12% active; note: potency is the fitted concentration of half-maximal effect; nearly all actives have a fitted effect of over 55% in size
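Cell growth measured by CellTiter-Glo luminescence after a minimum 48 h, 37 C compound exposure with 20 nM CPT in Tdp1-knockout DT40 cells stably expressing hTDP1, seeded 400/well; qHTS titration format.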
ALOX12 inh: ALOX12 (human) lipoxygenase inhibition | P18054 | purified 12hLO, xylenol orange hydroperoxide absorbance | Potency, µM (series often up to 108 µM), for the others: at the top dose activity change, negative = inhibition, hits mostly inhibitors | 580,000 tested, 1.1% active; note: potency is the fitted concentration of half-maximal effect
Target sequence (P18054 whole entry, looked up): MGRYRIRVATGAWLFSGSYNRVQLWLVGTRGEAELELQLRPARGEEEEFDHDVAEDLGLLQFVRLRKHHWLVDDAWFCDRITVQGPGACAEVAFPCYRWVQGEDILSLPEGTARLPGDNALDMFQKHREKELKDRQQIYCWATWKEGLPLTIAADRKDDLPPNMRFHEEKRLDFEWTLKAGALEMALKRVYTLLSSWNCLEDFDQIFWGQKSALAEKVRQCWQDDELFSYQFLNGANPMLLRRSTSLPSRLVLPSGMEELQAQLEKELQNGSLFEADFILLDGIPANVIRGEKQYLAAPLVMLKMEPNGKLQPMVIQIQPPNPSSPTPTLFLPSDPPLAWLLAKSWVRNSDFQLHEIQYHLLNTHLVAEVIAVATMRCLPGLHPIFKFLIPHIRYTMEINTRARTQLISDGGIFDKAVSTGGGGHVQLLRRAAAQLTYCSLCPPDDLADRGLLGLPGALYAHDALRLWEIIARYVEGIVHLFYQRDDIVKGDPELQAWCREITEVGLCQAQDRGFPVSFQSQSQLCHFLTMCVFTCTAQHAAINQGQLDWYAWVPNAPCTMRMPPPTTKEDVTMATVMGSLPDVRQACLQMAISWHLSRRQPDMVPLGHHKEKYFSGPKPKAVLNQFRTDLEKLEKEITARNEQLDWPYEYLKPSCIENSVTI
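Purified human 12hLO (150 nM final) in 25 mM Hepes, 0.01% Triton X-100, pH 7.0 was preincubated 15 min at room temperature with compound. Then 40 uM arachidonic acid was added, 30 min. Hydroperoxide was read by Fe-XO absorbance ratio 573/405 nm.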
Starred values were filed as active, the others as inactive; ? = inconclusive; · = no result given; [ ] = dose if it differs, or a comment. Unless noted, calls come from the whole dose curve; as a rule, active = well fitted curve in the direction sought with a large enough effect; inconclusive = small, poorly fitted or top-dose-only effect, or another doubt; inactive = no such curve, though single readings can be large; an effect the other way counts as inactive or inconclusive. Unless noted, % is set by controls: 0 for no effect and ±100 for the full control effect.

SMILES | HT1080-NT tox | HT1080 IDH1KD tx | DT40 TDP1 no CPT | IL1B secr inh | TDP1 cell CPT | ALOX12 inh
COc1ccc(/C=C2\Sc3ccc(C(=O)N4CCN(Cc5ccccc5)CC4)cc3N(C)C2=O)cc1OC | ? | -23.7% | 3.26µM* | -0.5 | 5.17µM* | -1.4%
CCOc1cc2[nH]c(=O)n(Cc3ccc(C(=O)N4CCN(c5ccccc5)CC4)cc3)c(=O)c2cc1OCC | · | · | 5.8µM* | · | 11.6µM* | 2.1%
COc1ccc(CNC(=O)c2ccc(CS(=O)(=O)c3ccc(OC)cc3)o2)cc1 | -4.2% | 2.9% | ? | -1.8 | ? | -6.9%
Cc1c(Cc2ccccc2)c(=O)oc2cc(O)ccc12 | -16.8% | ? | 6.5% | -3.3 | -27.2% | 3.2%
O=C(c1ccco1)N1CCN(C(c2ccc(Cl)cc2)c2nnnn2Cc2ccccc2)CC1 (stereo not given) | -22.3% | -17.4% | -23.8% | -51.0* | -22.1% | ?
Cc1ccc(-c2ccc3nnc(CNC(=O)c4cccc5[nH]ccc45)n3n2)cc1C | · | · | · | · | · | 52.7%
O=[N+]([O-])c1ccc(NC(=S)N/C(=N/CS(=O)(=O)c2ccccc2)c2ccccc2)cc1 | 0.2% | -9.9% | 23.1µM* | -7.7 | ? | ?
CN(C)NC(=S)Nc1ccc([N+](=O)[O-])cc1 | · | · | · | · | · | -6.9%
COc1ccc(-c2cc(=O)c3cc(OC(=O)C(C)(C)C)ccc3o2)cc1 | · | · | · | · | · | 37.7%
COc1ccccc1NC(=O)CSc1nc2ccccc2c(=O)n1C | -4.2% | -23.1% | 9.2µM* | 16.9 | 14.6µM* | 6.2%
O=C(O)c1ccc2nc(-c3ccccc3)c(-c3ccccc3)nc2c1 | 4.2% | 9.3% | 15.6% | 26.9 | 17.1% | 17.8%
COc1ccc(OC)c(S(=O)(=O)N2CCCCCCN(C)C(=O)CC2)c1 | · | · | · | · | · | 50.2%
COc1ccc(/C=C/C(=O)Oc2ccc3ccccc3c2)cc1 | · | · | · | · | · | -5.7%
COc1ccc(-c2sc3ccc(OC)cc3c2-c2ccc(O)cc2)cc1 | ? | ? | ? | -63.0* | ? | ?
COC(=O)c1cc(=O)n(-c2ccccc2)c(=Nc2ccccc2)s1 | ? | ? | 23.1µM* | -58.0* | ? | -15.2%
COc1cc(CN(C(=O)c2ccc(OC(C)C)cc2)c2ccccn2)cc(OC)c1OC | · | · | 4.11µM* | · | 2.31µM* | -6.3%
CC(C)(C)CN1CCN(CC#Cc2ccccc2)CC1CCO (stereo not given) | -2.4% | -3.1% | 10.3µM* | 13.3 | ? | 26.1%
CC(=O)Nc1cccc(-c2ccnc3c2CC(C(=O)NCCc2ccccc2)O3)c1 (stereo not given) | ? | ? | 2.91µM* | 76.4 | 4.61µM* | -4.5%
CC(=O)Nc1ccc(-c2ccnc3c2CC(C(=O)NCc2cccc(Cl)c2)O3)cc1 (stereo not given) | ? | 1.64µM* | 2.31µM* | 29.0 | 3.66µM* | 1.7%
Cc1ccc(Cc2c(-c3ccc(C#N)cc3)nc3c4ccccc4ccn23)cc1 | -1.4% | 7.3% | ? | 3.3 | ? | ?
COc1cc(C(O)c2nc(-c3cccc(C(C)C)c3)cs2)ccc1F (stereo not given) | ? | ? | 18.4µM* | 15.9 | ? | ?
OC(CNc1ccccc1)COc1ccc(OCC(O)CNc2ccccc2)cc1 (stereo not given) | 20.6µM* | 20.6µM* | 8.2µM* | -50.8* | 13µM* | -3.1%
COc1ccc2cc(C3CN(CCC(=O)NC(C)(C)C)CCO3)ccc2c1 (stereo not given) | · | · | · | · | · | 29.2%
COc1cccc(CNC(=O)Cc2ccc(OC)c(S(=O)(=O)N3CCOCC3)c2)c1 | -6.3% | -1.0% | -14.8% | -8.2 | 1.2% | 11.1%
CCCNC(=O)c1ccccc1-c1ncc(-c2ccccc2)o1 | · | · | · | · | · | 2.8%
SMILES | HT1080-NT tox | HT1080 IDH1KD tx | DT40 TDP1 no CPT | IL1B secr inh | TDP1 cell CPT | ALOX12 inh
CSc1nc2ncc3c(n2n1)CC1c2ccccc2CCN1C3=O (stereo not given) | 18.8% | 3.5% | ? | -20.6 | ? | -12.3%
Cc1cc(Cl)ccc1C(O)c1ncc(-c2ccc(Cl)cc2)[nH]1 (stereo not given) | ? | ? | ? | -9.9 | 13µM* | -17.8%
COc1ccc(NC(=O)C(C)(C)Oc2ccc(Cl)cc2)cn1 | 9.1% | 4.7% | 9.5% | -1.7 | -3.3% | ?
CCCCn1cc2c(c1-c1ccccc1Br)c(=O)n(C)c(=O)n2C | · | · | 16.4µM* | · | 23.1µM* | ?
O=c1cc(-c2cccnc2)oc2c(-c3cn[nH]c3)nccc12 | · | · | · | · | · | 3.0%[176 µM]
COc1cc(CNC(=O)c2cnc(SC)nc2-c2ccccc2)cc(OC)c1OC | · | · | ? | · | 0.5% | -29.1%
COc1cc(N2C(=O)C=CC2=O)ccc1N1C(=O)C=CC1=O | ? | 9.2µM* | 0.92µM* | -99.0* | 0.731µM* | -22.6%
CC(C)N(CC#CCC1(O)c2ccccc2-c2ccccc21)CCO | 6.3% | 0.3% | -12.2% | -1.1 | -14.4% | 7.94µM*
O=C(c1cc2ccccc2oc1=O)N1Cc2ccccc2C(c2ccccc2)C1 (stereo not given) | · | · | · | · | · | 23.1%
Cn1c(=O)c2cc(C(=O)NCCCN3CCN(c4cccc(Cl)c4)CC3)sc2c2ccccc21 | · | · | 2.91µM* | · | ? | ?
Cc1cccc(NC(=O)CCc2ccc(C)o2)c1 | 15.4% | 14.4% | ? | -11.6 | ? | ?
Cc1ccc(Cl)cc1NC(=S)N(CCCN1CCOCC1)Cc1ccccn1 | 3.4% | -0.2% | -1.1% | -11.8 | -1.3% | -9.9%
Cc1ccc(N2CCN(C(=O)c3cc(C(=O)c4ccccc4C)c[nH]3)CC2)c(C)c1 | 9.5% | 5.1% | 23.1µM* | ? | ? | -13.3%
O=C(NCc1ccccc1)C1=C[C@H](c2csc3ccccc23)C[C@H](OCCCCO)O1 | -5.1% | -12.4% | 18.4µM* | -25.4 | 16.4µM* | 281.6%
